High-throughput results (PubChem)
IDH1 R132H inh: blocks human mutant IDH1 R132H enzyme; O75874; IDH1-R132H enzyme, NADPH consumption, diaphorase/resazurin fluorescence; Potency, µM (top dose mostly 76.6 µM), usual class: inhibitors; 390,000 compounds, 0.093% hits; AID 602179; further: nearly all actives have a fitted effect of over 65% in size
Target sequence (O75874 whole entry R132H, stated change not applied): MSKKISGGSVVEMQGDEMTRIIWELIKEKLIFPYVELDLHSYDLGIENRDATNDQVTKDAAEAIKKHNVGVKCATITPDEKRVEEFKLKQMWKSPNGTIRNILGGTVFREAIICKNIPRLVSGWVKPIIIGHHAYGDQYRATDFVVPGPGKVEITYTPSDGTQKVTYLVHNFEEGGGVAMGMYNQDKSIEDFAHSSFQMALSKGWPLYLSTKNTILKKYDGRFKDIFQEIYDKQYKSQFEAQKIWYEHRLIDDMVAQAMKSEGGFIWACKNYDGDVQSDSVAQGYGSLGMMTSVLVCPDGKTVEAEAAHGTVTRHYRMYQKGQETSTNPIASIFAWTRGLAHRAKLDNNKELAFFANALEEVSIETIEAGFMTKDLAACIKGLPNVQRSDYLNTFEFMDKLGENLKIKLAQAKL
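IDH1-R132H (0.5 ug/mL) preincubated 30 min with compound, then NADPH (0.016 mM) and alpha-KG (2 mM) added; 80 min at RT, pH 7.5. Remaining NADPH coupled via diaphorase/resazurin to fluorescence (540/590 nm); concentration-response curves normalized to no-enzyme control.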
GLP-1R inv ag: inverse agonists of human GLP-1 receptor. HEK293 GLP-1R CRE-luciferase, luminescence, 24 h; GLP-1R form is constitutively active. Potency, µM (top dose mostly 38.3 µM), actives largely listed as inhibitors. 410,000 compounds, 1.6% hits; further: nearly all actives have a fitted effect of over 55% in size
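Assay principle: reduced luminescence from a cAMP-responsive reporter in HEK293 cells co-expressing a constitutively active GLP-1R. Conditions: 24 hr compound incubation, 37 deg C, 5% CO2.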
TrxR1 substrate: is turned over as a substrate by rat TrxR1; O89049; purified TrxR1 substrate turnover, NADPH consumption readout; Potency, µM (top dose mostly 114 µM); 390,000 compounds, 0.01% hits; further: nearly all actives have a fitted effect of over 50% in size
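Rat TrxR1, dispensed at 90 nM, was prereduced with 400 uM NADPH (final) for 5 min at ~22 deg C, then incubated with compound 15 min before 400 uM selenite. A first-read NADPH fluorescence drop versus no-compound background flagged substrates.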
TrxR1 inh: inhibitors of rat thioredoxin reductase 1; O89049; recombinant rTrxR1, NADPH fluorescence consumption, selenite substrate; Potency, µM (series often up to 114 µM), usual class: inhibitors; 390,000 compounds, 1% hits; AID 588453; further: nearly all actives have a fitted effect of over 65% in size
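Rat TrxR1 (90 nM in the dispensed reagent) was pre-reduced with 400 uM NADPH for 5 min at room temperature, then incubated with compound for 15 min. After 400 uM selenite was added, NADPH fluorescence (Ex 340/Em 450 nm) was followed for 8 min.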
GLP-1R agonist: activates the human GLP-1 receptor. P43220. HEK293 GLP-1R CRE-luciferase, luminescence, 4-6 h; cells express a hypersensitive GLP-1R form. Potency, µM (doses to about 45.6 µM), most hits filed as activators. 380,000 compounds, 0.007% hits
HEK293 tox: cytotoxic in the GLP-1 receptor inverse agonist counter-screen | HEK293 cAMP-luciferase reporter cells, luminescence, 24 h | 410,000 compounds, 0.13% hits | Potency, µM (doses to about 38.3 µM), usual class: inhibitors;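 further: loss of luciferase light is scored as toxicity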
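1536-well qHTS counterscreen of the MLSMR; 200 cells/uL, 12 h pre-incubation, 23 nL cpd, 24 h at 37 deg C 5% CO2, luciferase detection reagent, 12 min RT, luminescence. Inhibition = undesired.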
Numbers stand for hits; - = inactive; ? = inconclusive; . = no result shown; [ ] = remark or other dose. Compounds with a hit are over-represented: about 2.7% of the library has one in this group of screens. The call rests on the fitted dose curve; in most records, active means well fitted curve in the direction sought with a large enough effect; inconclusive means small, poorly fitted or top-dose-only effect, or another doubt; inactive means no such curve, though single readings can be large; an effect the other way counts as inactive or inconclusive.

SMILES	IDH1 R132H inh	GLP-1R inv ag	TrxR1 substrate	TrxR1 inh	GLP-1R agonist	HEK293 tox
O=C(c1ccccc1)c1c[nH]c(C(=O)NNc2ccccc2)c1	-	2.5µM	-	-	-	-
Cc1cc(Nc2cccc(Cl)c2)nc2ccc(NC(=O)Cc3c(F)cccc3Cl)cc12	-	?	-	-	-	-
Cc1ccc(C(=O)C(C(=O)/C=C/c2ccccc2)=C2SCCCS2)cc1	-	2µM	-	?	-	?
CCOC(=O)c1c(C)oc2c1c(C=NCC1CCCO1)c(O)c1ccccc12 (configuration not stated)	-	-	-	-	-	-
COc1cc(Nc2nc3ccc(Cl)cc3nc2-n2nc(C)cc2C)cc(OC)c1	-	-	-	-	.	-
CC(C)(C)NC(=O)c1nn2c(C(F)(F)F)cc(-c3ccccc3)nc2c1Br	-	-	-	-[2.29 µM]	-	-
Cc1ccc2nc(-c3ccc(NS(C)(=O)=O)cc3)cc(-c3ccccc3)c2c1	-	-	-	-	-	-
O=C(O)c1cccs1	.	.	-	-	.	.
COc1ccc(C(=O)c2ccc(OC)c(Br)c2)cc1Br	-	-	-	40µM	-	-
C=C1C(=O)O[C@H]2C[C@]3(C)C([C@@H](OC(=O)/C(C)=C/C)[C@H]12)[C@](C)(O)CC[C@H]3O (some centres not stated)	-	-	-	?	-	-
Clc1ccc(-c2cc3ccccc3nc2N2CCOCC2)cc1	-	10µM	-	-	-	-
C=CCc1cccc(/C=N/NC(=O)CNc2ccccc2)c1O	-	3.55µM	-	-	-	?
COC(=O)c1[nH]c2cc(OC)ccc2c1NC(=O)CN1CCN(c2cccc(C)c2)C(C)C1 (configuration not stated)	-	8.9µM	-	-	-	?
COc1ccccc1C(=O)COC(=O)C1(C)CC1(Cl)Cl (configuration not stated)	-	10µM	-	-	-	-
O=C(Nc1cccc(Br)c1)c1ccc(CN2CCc3ccccc3C2)cc1	-	2.2µM	-	-	-	-
Cc1cc(C)cc(C(=O)C[n+]2cccc(Br)c2)c1	.	.	-	-	.	.
Cc1ccccc1C(=O)NC(NC(=S)Nc1ccc(S(N)(=O)=O)cc1)C(Cl)(Cl)Cl (configuration not stated)	-	?	-	-	-	-
Cc1cccc(C)c1OC(=O)CCN1C(=O)C2C3C=CC(C4CC34)C2C1=O (configuration not stated)	-	7.1µM	-	-	-	-
O=[N+]([O-])c1ccc(Cl)c2c1C1C=CCC1C(c1ccccn1)N2 (configuration not stated)	-	-	-	?	-	-
CCOC(=O)COc1ccc(Br)cc1/C=C1\SC(N)=NC1=O	-	-	-[2.29 µM]	-	-	-
COc1ccccc1C1c2[nH]c3ccccc3c2C[C@H]2C(=O)N(C3CCN(Cc4ccccc4)CC3)CC(=O)N12 (some centres not stated)	-	5.6µM	-	-	-	-
CC(=O)Oc1ccc2nonc2c1OC(C)=O	.	.	20µM	?	.	.
CC(=O)Nc1nonc1-c1nnc(SCC(=O)Nc2ccccc2)n1-c1ccccc1	-	-	-	-	.	-
CCOc1ccc2c(c1)nc(SCC(=O)c1ccc(Br)s1)n2C	-	-	-	25µM	-	-
Cc1ccsc1CCN1C(=O)N(c2ccccc2)C(=O)C1CC(=O)Nc1ccc(F)cc1 (configuration not stated)	-	?	-	-	.	-
SMILES	IDH1 R132H inh	GLP-1R inv ag	TrxR1 substrate	TrxR1 inh	GLP-1R agonist	HEK293 tox
CC(CNC(=O)c1ccc2nc(Cc3ccccc3)oc2c1)c1ccccc1 (configuration not stated)	-	11µM	-	-	.	-
CC[C@H](C)[C@@H](CNC)NC[C@@H](Cc1ccc(O)cc1)NCC(C)(C)C	-	?	-	-	-	?
COc1cc(S(=O)(=O)NCCc2c(C)[nH]c3ccc(C)cc23)ccc1Br	-	10µM	-	-	.	-
COc1cccc(-c2nnc(SCC(=O)N3CCOCC3)o2)c1	-	-	-	-	-	-
CCc1ccc(NC(=O)C2CCCN2S(=O)(=O)c2cccc3nsnc23)cc1 (configuration not stated)	-	-	-	-	.	-
O=C(C[n+]1c(Cl)cc(Cl)c2ccccc21)c1ccccc1	.	.	-	71µM	.	.
CCN1CCN(Cc2ccc(NC(=O)c3cc(NC(=O)C(=O)c4c[nH]c5ccccc45)cc(OC)c3)cc2C(F)(F)F)CC1	-	10µM	-	-	-	?
CCOc1ccc(C(Nc2cccnc2)c2cc(Cl)c3cccnc3c2O)cc1 (configuration not stated)	-	?	-[11.4 µM]	2.8µM	-	-
CCOc1ccccc1NC(=O)Nc1ccc2c(c1)OCO2	-	?	-	-	-	-
C(=C\c1ccccc1)/C=N/N1CCN(c2ccccn2)CC1	-	3.55µM	-	-	-	-
c1ccc(CN2CCN(c3nc(-c4ccccc4)nc4ccccc34)CC2)cc1	-	3.55µM	-	-	-	-
Cc1cc2ccccc2c[n+]1CC(=O)c1ccc(F)cc1	.	.	-	-	.	.
Cc1ccc(C)c(C(=O)Nc2cc(C)nn2-c2nc(C)cc(C)n2)c1	-	?	-	-	-	1.8µM
CC(=O)N1CCc2cc(S(=O)(=O)C(C)CC(=O)NCc3ccc(C)o3)ccc21 (configuration not stated)	-	-	-	-	-	-
COc1cccc(CNC(=O)c2c(O)nc3ccccn3c2=O)c1	-	-	-	-	-	-
O=S(=O)(CCOc1ccccc1)c1nc2ccccc2[nH]1	-	-	-	45µM	-	-
CCCCN(CCCC)c1ccc(/C=C/c2ccnc3ccccc23)cc1	.	.	-	-	.	.
COc1ccc(S(=O)(=O)Nc2cc3c(cc2NCc2ccccc2)n(C)c(=O)n3C)cc1	-	-	-	-	.	-
CN(c1cccc(NC(=O)CN(c2ccc(C34CC5CC(CC(C5)C3)C4)cc2)S(C)(=O)=O)c1)S(C)(=O)=O	-	3.2µM	-	-[2.29 µM]	-	10µM
COc1cccc(C(=O)N2c3nc(-c4ccco4)nn3C3(CCCCC3)[C@@H]3CCCC[C@@H]32)c1	-	?	-	8.9µM	.	-
Cc1ccc(/C=C/C(=O)N2CC(=O)Nc3ccccc32)o1	-	-	-	79µM	-	-
COc1ccccc1N1CCN(Cc2cc(Br)c(O)c3ncccc23)CC1	-	?	-	?	-	1.1µM
CCOc1ccc(C(=O)COC(=O)c2c(-c3ccccc3)noc2C)cc1	-	10µM	-	-	-	?
